Reference: paper PMC12136788
Over roughly 24,000 sequences, “enrichment r” has its median near 0.99; the highest 2% begin near 3.7. The entries come from a sample that favours the highest values as a whole.

T1: UNK ZnF1-3 (human, UniProt Q9C0B0 31-174)
T1 sequence: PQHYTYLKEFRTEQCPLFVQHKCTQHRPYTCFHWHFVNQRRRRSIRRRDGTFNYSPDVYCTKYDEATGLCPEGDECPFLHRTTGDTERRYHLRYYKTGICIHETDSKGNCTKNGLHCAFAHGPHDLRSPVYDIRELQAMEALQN

B1: 23688267_23688387_1410_3pUTR_ENSMUSG00000048439_ENSMUST00000049887|mouse|control|control (ssRNA)
RNA: GGGAGUUCUACAGUCCGACGAUCUGAAUUUGUGGUGUUCUGCUGCUCAGCUUCCCAGACUGUAGGCAUGCAGGACAUGCCUGGCUAAGGCAUUCUUUCUGUAUUUAAACCUGACCUUUAUACAGUCAGAAGCUCGACCGGUGGCAACAGAGGAUUGAGCAUCA
B2: chr2:228221723:228221724:+_ENSG00000168958_ENST00000354503|hu_mus|FALSE|FALSE (ssRNA)
RNA: GGGAGUUCUACAGUCCGACGAUCGACCAUUUCUCUUUUAGCACGCUCUUUAUUCUCCUCUUCCAGAAGUUGGAGACGUCUAUUUAAUUUGAUUAUCUGACGUCUUAAUGAAGCUGCAUCUACCACAGUCAUGUCAUCUGAAGCCAACAGAGGAUUGAGCAUCA
B3: 60766941_60767061_3855_CDS_ENSG00000011028_ENST00000303375|human|control|control (ssRNA)
RNA: GGGAGUUCUACAGUCCGACGAUCGAAGGCCUGGGUGUAGGGGUCGGGCACGUAGGCCAGGCUGGCAUUGCGGCUCUCACACAGCAGGAGGGCAUCGUGCCAGCGCAGCGGCUUCUGAAGCAGCCGGAAGGUGCCGUUGAGGUACAACAGAGGAUUGAGCAUCA
B4: chr3:196311055:196311056:+_ENSG00000174013_ENST00000440469|hu_hu|FALSE|FALSE (ssRNA)
RNA: GGGAGUUCUACAGUCCGACGAUCGACCUUUGGAAGUCCUCUAAAAGCAACCCCCAGGAACUCAUAUCCACGUUCAAAAGCUAAAGUCUUAUCUUCCAUGUCCAAGAUGACUCGAAUUCUUUCUCCUAUCUGAUAUUUUGGUGCCAACAGAGGAUUGAGCAUCA
B5: 112506700_112506820_3235_3pUTR_ENSMUSG00000032727_ENSMUST00000109272|mouse|control|control (ssRNA)
RNA: GGGAGUUCUACAGUCCGACGAUCAAUAAAUACCCUCCCGUCCAGUCACUAGGACCACUACCUCCUACCUACUCUUCAGCACGACCUUGAAGCGACUCACACUUAUAAACAGCAACACAACUAGGAAAAUAAAAAAAAAAAUCACAACAGAGGAUUGAGCAUCA
B6: 32740819_32743422_11525_CDS_ENSG00000115760_ENST00000421745|human|control|control (ssRNA)
RNA: GGGAGUUCUACAGUCCGACGAUCCAGCAUCAACUGUAAAAAUAAUCUUCGUAUAAACCCUGAAAUGUUCCCAGAUGUUGGAAGGUUCCCUCUUUGAGGAGAUGUCUGAAAUAGUUCACAAAGAACCUGUGCCAUCAGCUUUUGCAACAGAGGAUUGAGCAUCA
B7: chrX:71549762:71549763:+_ENSMUSG00000019087_ENSMUST00000019231|mus_mus|mus_mus_mus_hu_False|28_88 (ssRNA)
RNA: GGGAGUUCUACAGUCCGACGAUCAAACCCGUGUACUUCUUAUUGUUACAUCACCCCCACCAGAAAACGAUAACGACAGCCAAGCAGGACAGACAGUUAAGUAGUACUUCCACACCUCCAAACUCAGGGAGCCCUAUAACCUUACAACAGAGGAUUGAGCAUCA
B8: chrX:71549762:71549763:+_ENSMUSG00000019087_ENSMUST00000019231|mus_mus|mus_mus_mus_hu_False|28_98 (ssRNA)
RNA: GGGAGUUCUACAGUCCGACGAUCAAACCCGUGUACUCACUCUUAACAGCACAACAUCACCAGAAAACGAUAACGACAGCCAAGCAGGACAGACAGUUAAGUAGUACUUCCACACCUCCAAACUCAGGGAGCCCUAUAACCUUACAACAGAGGAUUGAGCAUCA
B9: chr1:32661602:32661603:+_ENSG00000084652_ENST00000373610|hu_hu|FALSE|FALSE (ssRNA)
RNA: GGGAGUUCUACAGUCCGACGAUCCAGCAUCCCUCUUCCUUGGAAGGUCCUCAAUACAAACACUGUCAUGUGCAAAAAAAAAAGAAAAAGAAAAAAAAAAAAAAAGAAAAAGAAAUAAAGAAAAAAACACCUUCAGAAAUAAUCCAACAGAGGAUUGAGCAUCA
B10: chr2:140009677:140009678:+_ENSMUSG00000027384_ENSMUST00000044825|mus_mus|FALSE|FALSE (ssRNA)
RNA: GGGAGUUCUACAGUCCGACGAUCGCUGCUAACCACCAGGUCAAACGUGUUUUCUUGGAAGGGAAGGAAUUCUUCAUCAGCUAAAAUAUUCACAGUAGGAAUAUCUGUUUCUAAAGAAUUUUUCAAAGCAUGCUCUGCAAUGUCCAACAGAGGAUUGAGCAUCA
B11: chr3:41266445:41266446:+_ENSG00000168036_ENST00000349496|perfect_dup|FALSE|FALSE (ssRNA)
RNA: GGGAGUUCUACAGUCCGACGAUCCAUAGCAGCUCGUACCCUCUGAGCUCGAGUCAUUGCAUACUGUCCAUCAAUAUCAGCUACUUGUUCUUGAGUGAAGGACUGAGAAAAUCCCUGUUCCCACUCAUACAGGACUUGGGAGGUCAACAGAGGAUUGAGCAUCA
B12: chrX:140365796:140365797:-_ENSMUSG00000031285_ENSMUST00000033642|mus_mus|mus_mus_mus_hu_False|28_108 (ssRNA)
RNA: GGGAGUUCUACAGUCCGACGAUCCUUCUCAUUACUUAGUGCCUGCAAGGUUCUGGUUCGGUAGAAGCUACAGUGGGCGCUGUGAGUGGGGCUAGGCAACCCAUUCAUCCGUGACCCUCGCAUGUUCCUGGAUGUCUUAUCUCUCAACAGAGGAUUGAGCAUCA
B13: chr9:95013113:95013114:-_ENSG00000196305_ENST00000443024|hu_hu|hu_hu_hu_mus_False|68_98 (ssRNA)
RNA: GGGAGUUCUACAGUCCGACGAUCCUCAGUCAGAAAGGGUGUGUAGGGGGCCAUCAGUCUGCACAGAGAAAGCAGAACACUGAACAGUGUCUCCAGAGCCAUGACACAGUCUUCCACCCCACUCUCACCCUUUAACCUCCUCCUCAACAGAGGAUUGAGCAUCA
B14: 176631152_176631272_1200_CDS_ENSG00000165671_ENST00000439151|human|control|control (ssRNA)
RNA: GGGAGUUCUACAGUCCGACGAUCUUUCUGUUUCCCUCUUCUCCUAAGGACAGGUAGCUCUUCGAAUUGAUGUCUGCCUUCAAACAUGACGAUUGCUUUUCCAGCCACCCAGGCUCUCUCAGAAGGAUCUCCAAAAGCCUCCACCAACAGAGGAUUGAGCAUCA

Biological target: T1, UNK ZnF1-3
Assay: nsRBNS (natural sequence RNA bind-n-seq); RBNS binding buffer (assumed for nsRBNS): 25 mM Tris pH 7.5, 150 mM KCl, 3 mM MgCl2, 0.01% Triton X-100, 500 ug/ml BSA, 20 U/ml SUPERase-In, 4 C; UNK is unkempt and MSI1 is Musashi-1; names of the RNAs are library labels; protein concentration not given here; high values mean tight binding

Binder | binding signal [enrichment R]
B1 | 0.457
B2 | 0.795
B3 | 0.939
B4 | 1.13
B5 | 4.38
B6 | 1.97
B7 | 1.85
B8 | 1.72
B9 | 4.33
B10 | 1.19
B11 | 0.798
B12 | 0.752
B13 | 0.959
B14 | 0.923
